About 83,000 compounds went through this panel and 20% of them were active in at least one assay; those are over-represented in the sample as a whole.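 Plates (96-well) were seeded with cells, treated with compound at one concentration, and incubated for 48 hours before percent growth was determined.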 A number with no mark means an inactive call. Calls of active or inactive are those of the source. Rule for the calls: active = growth percent below 10; inactive = the rest.
Assays:
Experiment in all cases: NCI-60 one-dose screen, 48 h (100 = growth as untreated, 0 = no growth, -100 = all killed)
Settings in all cases: 10 µM unless noted
[1] = system: T-47D breast
[2] = system: BT-549 breast
[3] = system: MDA-MB-435 melanoma
[4] = system: SW-620 colon
[5] = system: MCF7 breast
[6] = system: HCT-116 colon
[7] = system: HCC-2998 colon
[8] = system: KM12 colon

COc1ccc(/C=C(\C#N)n2nnc3ccccc32)cc1
growth [1]: 50.1%
growth [2]: 21.6%
growth [3]: -40.1% (active)
growth [4]: 12.8%
growth [5]: 9.96% (active)
growth [6]: 4.97% (active)
growth [7]: -2.35% (active)
growth [8]: 1.79% (active)

Cc1nc(Nc2cccc(NC(=O)Nc3ccc(Cl)cc3)c2)c2ccccc2n1
growth [1]: 71.2%
growth [2]: 101%
growth [3]: 79.3%
growth [4]: 46.7%
growth [5]: 78.1%
growth [6]: 67.1%
growth [7]: 106%
growth [8]: 69.7%

COC(=O)/C(=C\c1ccc(OC)cc1)C(=O)N1c2ccccc2Sc2ccccc21
growth [1]: 48.4%
growth [2]: -45.7% (active)
growth [3]: -57.8% (active)
growth [4]: 33.6%
growth [5]: 26.8%
growth [6]: 23.3%
growth [7]: 86.8%
growth [8]: 36.1%

CC(=O)Nc1ccc(-c2cc3c(NCc4ccc(F)cc4)ncnc3s2)cc1
growth [1]: 74%
growth [2]: 71.7%
growth [3]: 93%
growth [4]: 97.7%
growth [5]: 75.7%
growth [6]: 80.7%
growth [7]: 90.1%
growth [8]: 99.3%

CC(=O)Nc1nccs1
growth [1]: 97.7%
growth [2]: 112%
growth [3]: 106%
growth [4]: 92.5%
growth [5]: 91.2%
growth [6]: 101%
growth [7]: 102%
growth [8]: 96%

CCOC(=O)c1c(C)nc2c(c1N)/C(=C/c1ccc(OC)cc1)C(=O)N2Cc1ccc(F)cc1
growth [1]: -0.0776% (active)
growth [2]: -85.5% (active)
growth [3]: -62.1% (active)
growth [4]: -58.9% (active)
growth [5]: -35.7% (active)
growth [6]: -85.4% (active)
growth [7]: -83.7% (active)
growth [8]: -59.7% (active)

CC(=O)NCC(=O)Nc1ccc(-c2nnc3ccccn23)nc1.CC(=O)NCC(=O)Nc1ccc(-c2nnc3ccccn23)nc1.[Pt+2]
growth [1]: 105%
growth [2]: 114%
growth [3]: 114%
growth [4]: 105%
growth [5]: 110%
growth [6]: 95.4%
growth [7]: 106%
growth [8]: 109%

COc1cc(/C=C/C(=O)c2cccc(-n3cc(-c4ccccc4)[nH]c3=O)c2)cc(OC)c1OC
growth [1]: -6.56% (active)
growth [2]: -13.1% (active)
growth [3]: -3.32% (active)
growth [4]: -29% (active)
growth [5]: -93.8% (active)
growth [6]: -90.3% (active)
growth [7]: -81.4% (active)
growth [8]: -53.6% (active)

Cc1c2c(cn1Cc1ccccc1)CCc1cn[nH]c1-2
growth [1]: 90.3%
growth [2]: 96.5%
growth [3]: 26.8%
growth [4]: 95.8%
growth [5]: 81.5%
growth [6]: 89.5%
growth [7]: 86.1%
growth [8]: 78.8%

Cl.Fc1c[c-]c(-c2ccccn2)c(F)c1.[Pt].c1ccc([PH+](C[PH+](c2ccccc2)c2ccccc2)c2ccccc2)cc1
growth [1]: -56.2% (active)
growth [2]: -85% (active)
growth [3]: -83.3% (active)
growth [4]: -78.1% (active)
growth [5]: -83.7% (active)
growth [6]: -83.4% (active)
growth [7]: -87.4% (active)
growth [8]: -82% (active)

NC(=O)c1c(NC(=O)c2ccc(C(F)(F)F)cc2Cl)sc2c1CCC(=O)C2
growth [1]: -21.2% (active)
growth [2]: -33.2% (active)
growth [3]: -42% (active)
growth [4]: -49.7% (active)
growth [5]: 5.41% (active)
growth [6]: -56.9% (active)
growth [7]: -6.6% (active)
growth [8]: -56.7% (active)

O=[N+]([O-])c1ccc(-c2cc3c(Nc4ccc(OCc5cccc(Cl)c5)c(Cl)c4)ncnc3s2)cc1
growth [1]: 58.9%
growth [2]: 86.2%
growth [3]: 74.3%
growth [4]: 48.7%
growth [5]: 44.1%
growth [6]: 52%
growth [7]: 102%
growth [8]: 74%

Cc1ccc(O)c(C(=O)c2ccccc2Cl)c1
growth [1]: 108%
growth [2]: 93.8%
growth [3]: 93.2%
growth [4]: 98.4%
growth [5]: 101%
growth [6]: 99%
growth [7]: 56.2%
growth [8]: 116%

O=C(CC1Sc2ccccc2NC1=O)NNc1ccc(F)cc1 (stereo not drawn)
growth [1]: 66.4%
growth [2]: 88.6%
growth [3]: 31%
growth [4]: 106%
growth [5]: 84.7%
growth [6]: 71.6%
growth [7]: 63.7%
growth [8]: 77.4%

COc1ccc(-c2cncnc2N)cc1OC
growth [1]: -95.7% (active)
growth [2]: 99.2%
growth [3]: 104%
growth [4]: 101%
growth [5]: 103%
growth [6]: 94.8%
growth [7]: 103%
growth [8]: 109%

CCO/C=N/C1=C(C#N)C(c2ccc(OC)cc2)c2c(c3ccccc3n(C)c2=O)O1 (stereo not drawn)
growth [1]: 101%
growth [2]: 117%
growth [3]: 107%
growth [4]: 101%
growth [5]: 94.8%
growth [6]: 102%
growth [7]: 106%
growth [8]: 103%

Clc1ccc(-c2nnc(Cn3ccnc3)o2)cc1
growth [1]: 100%
growth [2]: 120%
growth [3]: 105%
growth [4]: 98.6%
growth [5]: 94.4%
growth [6]: 90.5%
growth [7]: 110%
growth [8]: 105%

COC(=O)CNC(=O)C(=O)c1c(O)c(O)c(C(C)C)c2cc(C)c(-c3c(C)cc4c(C(C)C)c(O)c(O)c(C(=O)C(=O)NCC(=O)OC)c4c3O)c(O)c12
growth [1]: 16%
growth [2]: 30.2%
growth [3]: 55.1%
growth [4]: 16%
growth [5]: 18%
growth [6]: 11%
growth [7]: 33.8%
growth [8]: 16.1%

CCC(=O)OC1=C(C)SC2=NC(c3ccc(Cl)c(Cl)c3)=CC(c3cc(OC)c(OC)c(OC)c3)N21 (stereo not drawn)
growth [1]: 97.5%
growth [2]: 103%
growth [3]: 103%
growth [4]: 109%
growth [5]: 94.1%
growth [6]: 95%
growth [7]: 110%
growth [8]: 107%

CCCCOC(=O)c1ccc(NC(=O)C(C)N2CCOCC2)cc1 (stereo not drawn)
growth [1]: 107%
growth [2]: 86.6%
growth [3]: 113%
growth [4]: 101%
growth [5]: 106%
growth [6]: 77.6%
growth [7]: 102%
growth [8]: 109%

COc1cc2c(c(OC)c1OC)C(=O)/C(=C/c1cc(C)c(O)c(C)c1)S2
growth [1]: 47.6%
growth [2]: 56.9%
growth [3]: -37.2% (active)
growth [4]: 39.3%
growth [5]: 21.7%
growth [6]: 33.2%
growth [7]: 46.4%
growth [8]: 20.9%

Nc1nc(Nc2ccc(Cl)cc2)nn1S(=O)(=O)c1ccc(-c2ccc(F)cc2)cc1
growth [1]: 68.6%
growth [2]: 108%
growth [3]: 91%
growth [4]: 95.5%
growth [5]: 58.2%
growth [6]: 75.1%
growth [7]: 82.9%
growth [8]: 61.2%

Cc1c2c(cn1Cc1ccccc1)CCc1cn(C)nc1-2
growth [1]: 87.9%
growth [2]: 74.4%
growth [3]: 104%
growth [4]: 109%
growth [5]: 85.2%
growth [6]: 74.3%
growth [7]: 97.6%
growth [8]: 99.9%

O=C(NC(=S)Nc1ccc(-c2nc3ccccc3[nH]2)cc1)c1ccc2ccccc2c1
growth [1]: 18.5%
growth [2]: 4.76% (active)
growth [3]: 22.6%
growth [4]: 34.2%
growth [5]: 36.4%
growth [6]: 3.95% (active)
growth [7]: 66.2%
growth [8]: 31.3%

C=CCN1C(=O)[C@]2(SC1=S)[C@H](c1cccc(Cl)c1)CN(C)[C@]21C(=O)NC2C=CC(Cl)=C[C@H]21 (stereo partly drawn)
growth [1]: 15.6%
growth [2]: 34.1%
growth [3]: 55.1%
growth [4]: 30.8%
growth [5]: 16.9%
growth [6]: 33.4%
growth [7]: 78.2%
growth [8]: 64.1%

CCCCNC(=O)NS(=O)(=O)c1ccc(N2N=C(c3ccc(C)cc3C)CC2c2ccc(N(C)C)cc2)cc1 (stereo not drawn)
growth [1]: 70.4%
growth [2]: 45.6%
growth [3]: 9.98% (active)
growth [4]: 61.8%
growth [5]: 37.4%
growth [6]: 39.3%
growth [7]: 46.1%
growth [8]: 49.2%

Oc1[nH]c2ccccc2c1/C=c1/cc2c(c(-c3ccc(F)cc3)n1)=Nc1ccccc1-2
growth [1]: -37.1% (active)
growth [2]: -31.3% (active)
growth [3]: -30.4% (active)
growth [4]: -10.6% (active)
growth [5]: -62.4% (active)
growth [6]: -61.3% (active)
growth [7]: -63.7% (active)
growth [8]: 14.6%

COc1ccc(-n2nnc(C(=O)NCCc3c[nH]c4ccc(F)cc34)c2C)cc1
growth [1]: 89.3%
growth [2]: 103%
growth [3]: 101%
growth [4]: 101%
growth [5]: 95.7%
growth [6]: 93.5%
growth [7]: 106%
growth [8]: 103%

COc1cc2cc(Oc3ccc(NC(=O)Nc4cc(C(F)(F)F)cc(C(F)(F)F)c4)cc3)c(C)nc2cc1OCCN1CCCCC1
growth [1]: -39.7% (active)
growth [2]: 94.3%
growth [3]: -94.4% (active)
growth [4]: -84.4% (active)
growth [5]: -84.8% (active)
growth [6]: -76.8% (active)
growth [7]: -94.5% (active)
growth [8]: -78.5% (active)

COc1ccc(/C=C2\COc3ccc(O)cc3C2=O)cc1OC
growth [1]: 73%
growth [2]: 75.7%
growth [3]: 24.4%
growth [4]: 10.6%
growth [5]: 27.3%
growth [6]: 11.7%
growth [7]: 121%
growth [8]: 20.2%

CCN(CC)S(=O)(=O)c1ccc(O)c(NC(=O)c2[nH]c(C)c(C(C)=O)c2CCc2ccc(Cl)cc2)c1
growth [1]: 13%
growth [2]: 40.5%
growth [3]: 43.4%
growth [4]: 61.5%
growth [5]: 43.8%
growth [6]: 28.1%
growth [7]: 76.3%
growth [8]: 29.8%
